Shown are actives, neighbours in structure and some others; about 2.1% of the full set was active somewhere.
FUS yeast rescue: FUS proteinopathy suppression in yeast | Potency, µM (highest dose often 76.6 µM), actives largely listed as activators | AID 1347120 | 0.24% of 390,000 active | S. cerevisiae FUS-expressing, growth rescue, OD600, 24 h;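 also: plate controls were DMSO vehicle for no effect and reference control for full effect; nearly all actives have a fitted effect of over 55% in size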
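Yeast FUS proteinopathy model; galactose-induced FUS (2%), starting OD 0.005. Cpds in dilution series, 24hr, 30C, 99% humidity. Abs 600 nm growth. Pos ctrl CP55940 (top 92uM final); neg ctrl DMSO.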
aSyn yeast inh: alpha-synuclein toxicity inhibition in yeast. Yeast expressing alpha-synuclein, growth rescue, BacTiter-Glo, 24 h. 0.14% of 370,000 active. Potency, µM (highest dose often 46.1 µM), for inactives: at the highest dose growth rescue (activation), actives largely listed as activators; also: % of control where 0% means no effect; nearly all actives have a fitted effect of over 65% in size
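Galactose-induced alpha-syn yeast (OD600=0.02, raffinose-pregrown) + pinned cpd, 24 hr, 30 deg C; growth by BacTiter-Glo luminescence. Growth restoration scores as activation.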
Abeta yeast res: compounds reversing amyloid beta toxicity in yeast. yeast expressing A-beta42, growth rescue, OD600, 48 h; response scale: 0% DMSO, 100% iron-clioquinol control. Potency, µM (series often up to 46.1 µM), most hits filed as activators. AID 1347071. 0.063% of 410,000 active; also: nearly all actives have a fitted effect of over 55% in size
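Yeast growth medium received pinned compounds, then yeast cells expressing toxic A-beta were added; plates incubated at 30 C for 48 hr. Growth read as absorbance at 600 nm, normalized to DMSO and equimolar FeCl3 plus clioquinol controls.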
TDP-43 yeast inh: TDP-43 toxicity inhibition in yeast; 1.8% of 410,000 active; TDP-43 expressing yeast growth rescue, BacTiter-Glo, 24 h; Potency, µM (titrated, usually from 46.1 µM), inactives show at the highest dose growth rescue (activation), usual class: activators; also: % of control where 0% means no effect; nearly all actives have a fitted effect of over 50% in size
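Galactose-induced TDP-43 yeast, OD600=0.02, compound pinned; 24 hr, 30 deg C; BacTiter-Glo luminescence for growth. Inhibitors of TDP-43 toxicity read as activators.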
* = called active by the depositor; i = inactive; ? = inconclusive; · = no result given; ! = not confirmed by another sample; [ ] = another dose, or the depositor's remark. Calls follow the shape of the dose curve; as a rule, active = well fitted curve in the direction sought with a large enough effect; inconclusive = small, poorly fitted or top-dose-only effect, or another doubt; inactive = no such curve, though single readings can be large; an effect the other way counts as inactive or inconclusive. Potency is read from the fitted curve at half-maximal effect.

SMILES	FUS yeast rescue	aSyn yeast inh	Abeta yeast res	TDP-43 yeast inh
O=Cc1ccc(-c2ccc([N+](=O)[O-])cc2Cl)o1	i	1%	i	11µM*
Cc1cccc(Nc2cc(C)nc3nc(Cc4ccc(Cl)cc4)nn23)c1	i	·	i	?
COc1ccc2nc(N3CCCC3)c(C#N)cc2c1	i	5%	i	21%
C(=N\Nc1nc(-c2cccnc2)nc2ccccc12)/c1ccccc1	i	-7%	i	12%
O=C(N/N=C\c1ccc([N+](=O)[O-])o1)C1COc2ccccc2O1 (configuration not stated)	i	6%	i	?
COc1ccc(OC)c(CCNC(=O)c2nc(-c3ccc(Cl)cc3)n3c2CCCCC3)c1	?	·	i	0%
CC(=O)Nc1ccc(C(=O)Nc2nc(-c3ccccn3)cs2)cc1	?	-12%	i	10%
CN1CCc2c(sc3c2C(=O)NC(c2ccc(C(C)(C)C)cc2)N3)C1 (configuration not stated)	i	·	i	6%
COC(=O)c1ccn(CSc2c(F)c(F)cc(F)c2F)n1	i	1%	i	8%
O=C(CSc1nnc(COc2ccccc2)n1-c1ccccc1)Nc1ccc2c(c1)OCO2	i	·	·	·
O=C(Nc1ccc(F)cc1)c1cccnc1NCCc1ccccc1	i	-10%	i	13µM*
Cc1cc(C)nc(N(C#N)Cc2ccc(Br)cc2)n1	i	0%	i	14µM*
CC(=O)c1cnn(-c2ccccc2)c1C	i	-10%	i	-4%
Cc1cccc2sc(N(Cc3cccnc3)C(=O)CCc3ccccc3)nc12	?	·	i	?
CCOC(=O)[C@@H]1[C@H]2COc3ccc(Br)cc3[C@@H]2N2C(=O)N(c3ccccc3)C(=O)[C@@]12C	i	?	i	35µM*
CCCS(=O)(=O)c1ncc(Cl)c(C(=O)N(Cc2ccccc2)Cc2ccco2)n1	i	23%	i	16µM*
CCOc1ccccc1OCCCC(=O)N1CCN(S(=O)(=O)c2ccc(Cl)cc2)CC1	i	1%	i	14%
CCOC(=O)C1CCN(C(=O)C(C)(C)NC(=O)Nc2ccc(OC)c(Cl)c2)CC1	i	·	·	·
O[C@H](COc1ccc(F)cc1)CN1CCC(C(O)(c2ccccc2)c2ccccc2)CC1	i	·	·	·
CC(=NNC(=O)CSc1nnc(-c2ccccc2)n1-c1ccccc1)c1ccc2ccccc2c1	i	·	·	·
COc1ccccc1NC(=O)COC(=O)/C=C/c1cccs1	·	6%	i	14µM*
O=C(CCn1c(=O)c2cccn2c2cccnc21)N1CCN(c2cccc(Cl)c2)CC1	i	18%	i	20µM*!
COc1ccc(S(=O)(=O)N2CCC(c3nnc(-c4ccccc4C)o3)CC2)c(OC)c1	32µM*	·	i	0%
O=C(Cc1cccs1)N(Cc1ccco1)C1(C(=O)NC2CCCCC2)CCCCC1	i	4%	i	5%
CCCCCC1CCC(c2n[nH]c(=S)n2C)CC1 (configuration not stated)	i	8%	?	14µM*
SMILES	FUS yeast rescue	aSyn yeast inh	Abeta yeast res	TDP-43 yeast inh
Cc1ccc(CNC(=O)c2ccc3oc(=O)n(Cc4ccccc4)c3c2)cc1	i	·	i	20%
CC1=C(C(=O)OC2CCCCCC2)C(c2cccc(Cl)c2)CC(=O)N1 (configuration not stated)	i	·	i	-13%
CCSc1ccccc1C(=O)N1CCN(c2nc3ccccc3s2)CC1	i	·	i	18µM*
Cc1cc(C)c(C(CC(=O)c2cccs2)C(C#N)C#N)c(C)c1 (configuration not stated)	i	1%	i	13µM*
Cc1ccc2c(c1)[C@H]1[C@H](CO2)[C@H](c2ccccc2)[C@]2(C)C(=O)N(Cc3ccc(F)cc3)CC(=O)N12	i	0%	16µM*	21%
COc1ccc(NS(=O)(=O)c2cccc3ccccc23)cc1	i	?	i	11µM*
COc1cc(S(=O)(=O)NCc2ccccc2)ccc1Br	·	3%	i	13µM*
CCCc1nc2ccc(NC(C)=O)cc2c(=O)n1Cc1ccccc1Cl	i	-1%	i	20µM*
Cc1ccc(Nc2c([N+](=O)[O-])c(=O)n(C)c3ccccc23)cc1	i	19%	i	?
O=C(c1cccc([N+](=O)[O-])c1)N1c2ncnn2C2(CCCCC2)[C@@H]2CCCC[C@@H]21	i	·	i	17%
CCCn1c(C)cc(C(=O)COc2ccc(-c3nnco3)cc2)c1C	i	11%	i	28µM*
Cc1ccc([N+](=O)[O-])cc1S(=O)(=O)N1CCC(C)CC1	i	13%	i	16µM*
CCC(NC(=S)NCc1ccc(F)cc1)c1ccc(C(C)C)cc1 (configuration not stated)	i	5%	7.1µM*	23%
CCOC(=O)c1ccc(NC(=O)c2cn3c4c(ccc(Cl)c4c2=O)OC(C)C3)cc1 (configuration not stated)	i	·	i	-1%
Cc1ccc2c(c1)c(C)c(C)n2CC(O)Cn1nnc2ccccc21 (configuration not stated)	?	?	10µM*	?
CC[C@@]12C(=O)N(c3cccc(F)c3)C(=O)N1[C@H](c1cccc(C)c1)[C@@H]1C(=O)N(Cc3ccccc3)C(=O)[C@@H]12	32µM*	2%	i	-1%
CCOc1ccc(C2=CC(c3cc(Br)ccc3F)n3ncnc3N2)cc1Cl (configuration not stated)	i	·	i	35µM*
O=c1cc(CNc2ccc(Br)cc2)nc2sccn12	·	?	i	20µM*
CCCN(CCC)C(=S)NC(=O)c1ccc(-c2ccccc2)cc1	i	-12%	i	14µM*
COc1ccccc1N(O)C1CC(=O)N(c2ccc(Br)cc2)C1=O (configuration not stated)	?	-10%	i	28µM*
CC(C)(C)OC(=O)NCCCC[C@H](NC(=O)c1nc[nH]c1C(=O)NC(c1ccccc1)c1ccccc1)C(=O)OC(C)(C)C	16µM*	8%	i	-8%
Fc1ccc(C2=CC(c3ccc(F)cc3)n3c(nc4ccccc43)N2)cc1 (configuration not stated)	i	·	i	22µM*
Cc1cccc(Nc2nc(N)c([N+](=O)[O-])c(NCc3ccco3)n2)c1	?	3%	i	14µM*
CC(C)c1ccc(S(=O)(=O)NCc2ccc3c(c2)OCO3)cc1	i	15%	i	11µM*
O=C(NCc1ccc2c(c1)OCO2)C12CN(Cc3ccccc3)CC1C(c1cccc([N+](=O)[O-])c1)=NO2 (configuration not stated)	28µM*	-4%	i	-13%
Cc1ccc(N(CC(=O)N2CCN(c3ccc(Cl)cc3)CC2)S(=O)(=O)c2c(C)nn(C)c2C)cc1	i	·	i	22%

Screening results (PubChem)
